Compounds without any hit were thinned out: in the full panel of roughly 83,000, 20% have a hit.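 In brief: 96-well plates, 48 h treatment, single concentration, percent growth endpoint.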 Calls of active or inactive are those of the source. How the source made its calls: active means growth percent below 10; inactive means the rest.
How the values were obtained:
Assay in all cases: NCI-60 one-dose screen, 48 h (100 = growth as untreated, 0 = no growth, -100 = all killed)
Details in all cases: 10 µM unless noted
T-47D breast = system: T-47D breast
BT-549 breast = system: BT-549 breast
MDA-MB-435 melanoma = system: MDA-MB-435 melanoma
SW-620 colon = system: SW-620 colon
MCF7 breast = system: MCF7 breast
HCT-116 colon = system: HCT-116 colon
HCC-2998 colon = system: HCC-2998 colon
KM12 colon = system: KM12 colon

Measured: growth

Cc1ccc(/C=C/CC(=O)Nc2ccc(C(=O)Nc3ccc(F)cc3N)nc2)cn1
inactive: T-47D breast 10.8% | BT-549 breast 48.5% | MDA-MB-435 melanoma 18.6% | SW-620 colon 26.8% | MCF7 breast 18.4% | HCT-116 colon 17.7% | HCC-2998 colon 31.4% | KM12 colon 49.5%

COc1ccc2c(c1)c(-c1nnc(N)nc1-c1cn(C)c3ccccc13)cn2C
inactive: T-47D breast 82.3% | BT-549 breast 108% | MDA-MB-435 melanoma 91.6% | SW-620 colon 94.6% | MCF7 breast 79.5% | HCT-116 colon 89.2% | HCC-2998 colon 102% | KM12 colon 94.6%

CNC(=O)c1c(NC(=O)c2ccc(F)cc2F)sc2c1CCC(=O)C2
inactive: MDA-MB-435 melanoma 12.2% | HCC-2998 colon 13.5%
active: T-47D breast -14.2% | BT-549 breast 6.83% | SW-620 colon 5.05% | MCF7 breast 7.35% | HCT-116 colon 7% | KM12 colon 9.65%

CC1(C)CC[C@]2(C(=O)N3CCCN(CC#N)CC3)CC[C@]3(C)C(=CC[C@@H]4[C@@]5(C)CC[C@H](O)C(C)(C)[C@@H]5CC[C@]43C)[C@H]2C1
active: MCF7 breast 5.68% | HCT-116 colon -47.6%
inactive: T-47D breast 52.1% | BT-549 breast 61.4% | MDA-MB-435 melanoma 59.8% | SW-620 colon 27.8% | HCC-2998 colon 71.2% | KM12 colon 54.1%

CCCC(=O)NC(c1cccnc1)c1cc(C(C)=O)c2cccnc2c1O (configuration not stated)
inactive: T-47D breast 41.7% | BT-549 breast 32.2% | MDA-MB-435 melanoma 34.5% | SW-620 colon 38% | MCF7 breast 18.8% | HCT-116 colon 25.5% | HCC-2998 colon 24.9% | KM12 colon 21.4%

Oc1ccc(CSc2nnc(-c3ccncc3)o2)c2cccnc12
inactive: T-47D breast 15.8% | BT-549 breast 23.7% | MDA-MB-435 melanoma 13.4% | SW-620 colon 16.4% | HCC-2998 colon 30.2% | KM12 colon 14.2%
active: MCF7 breast 4.01% | HCT-116 colon 8.9%

CCN1C(=O)N(CC)C2SC(N/N=C/c3cccs3)=NC21 (configuration not stated)
inactive: T-47D breast 68.8% | SW-620 colon 19.8% | MCF7 breast 17.3% | HCC-2998 colon 15.4%
active: BT-549 breast -40% | MDA-MB-435 melanoma -31.7% | HCT-116 colon 3.01% | KM12 colon 6.21%

COC(=O)[C@@]1(C)CC[C@]2(C)CC[C@]3(C)C(=CC(=O)[C@@H]4[C@@]5(C)Cc6c(n(CC#CCN7CCN(C)CC7)c7ccccc67)C(C)(C)[C@@H]5CC[C@]43C)[C@@H]2C1
active: SW-620 colon -63.4% | MCF7 breast -32.4% | HCT-116 colon -28.7%
inactive: T-47D breast 84.8% | BT-549 breast 90.5% | MDA-MB-435 melanoma 40.3% | HCC-2998 colon 94.8% | KM12 colon 52.8%

COc1ccc(/C=C/C(=O)c2nnn(-c3ccc(Br)cc3)c2C)cc1OC
active: HCT-116 colon 5.41%
inactive: T-47D breast 66.4% | BT-549 breast 63.9% | MDA-MB-435 melanoma 61.3% | SW-620 colon 51.6% | MCF7 breast 12.9% | HCC-2998 colon 83.7% | KM12 colon 66.7%

CCCC(=O)NC(c1cccnc1)c1ccc2c(C)ccnc2c1O (configuration not stated)
inactive: T-47D breast 20.7% | BT-549 breast 26.2% | MDA-MB-435 melanoma 30.6% | SW-620 colon 28.6% | HCT-116 colon 16.7% | HCC-2998 colon 24% | KM12 colon 20%
active: MCF7 breast -2.74%

CCOC(=O)c1c(NCC(=O)Nc2cccc(Cl)c2)sc2c1CCCC2
active: MDA-MB-435 melanoma -2.01%
inactive: T-47D breast 63.4% | BT-549 breast 70.1% | SW-620 colon 76.1% | MCF7 breast 43% | HCT-116 colon 73.5% | HCC-2998 colon 103% | KM12 colon 95.8%

Nc1c(C(=O)c2ccccc2)sc2nc(-c3cnccn3)cc(-c3cccs3)c12
inactive: T-47D breast 98.9% | BT-549 breast 116% | MDA-MB-435 melanoma 98.9% | SW-620 colon 105% | MCF7 breast 90.8% | HCT-116 colon 96.5% | HCC-2998 colon 105% | KM12 colon 102%

CCOC(=O)C1=C(C)Nc2nc3ccccc3n2C1c1ccccc1 (configuration not stated)
inactive: T-47D breast 95.5% | BT-549 breast 101% | MDA-MB-435 melanoma 96.6% | SW-620 colon 87.8% | MCF7 breast 87.8% | HCT-116 colon 69.1% | HCC-2998 colon 114% | KM12 colon 98.1%

O=C(COc1ccc(C2SCC(=O)N2c2ccc(F)cc2)cc1)c1ccccc1 (configuration not stated)
inactive: T-47D breast 89.8% | BT-549 breast 93.4% | MDA-MB-435 melanoma 103% | SW-620 colon 116% | MCF7 breast 81.7% | HCT-116 colon 94.3% | HCC-2998 colon 106% | KM12 colon 92.4%

From PubChem BioAssay (NCI)
